Tests used:
Assay in all cases: log2 ratio of Biotin-Ahx-Ub-VS probe labelling (fragment/DMSO); higher = less target engagement (more negative = stronger competition), active = hit call of the paper (q ≤ 0.05, log2 ratio ≤ -1)
Details in all cases: compound concentration: 200 uM; treatment time: 3 h
[1] = target: USP34 (UniProt Q70CQ2)
In short: (§1)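 Global-median-normalised Spectronaut label-free quantities were compared by unpaired t-test, and values are average log2 ratios of fragment over vehicle. Only proteins with ≥2 unique peptides were used. HEK293T lysate (495 µg per sample) was treated in triplicate with fragment at 200 µM or vehicle for 3 h and then with Biotin-Ahx-Ub-VS at 0.5 µM final for 1 h. Labelled DUBs were then NeutrAvidin-enriched, digested with LysC and trypsin, and run by diaPASEF LC-MS/MS.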

[2] = target: T1, USP36 (UniProt Q9P275)
T1 sequence (whole entry): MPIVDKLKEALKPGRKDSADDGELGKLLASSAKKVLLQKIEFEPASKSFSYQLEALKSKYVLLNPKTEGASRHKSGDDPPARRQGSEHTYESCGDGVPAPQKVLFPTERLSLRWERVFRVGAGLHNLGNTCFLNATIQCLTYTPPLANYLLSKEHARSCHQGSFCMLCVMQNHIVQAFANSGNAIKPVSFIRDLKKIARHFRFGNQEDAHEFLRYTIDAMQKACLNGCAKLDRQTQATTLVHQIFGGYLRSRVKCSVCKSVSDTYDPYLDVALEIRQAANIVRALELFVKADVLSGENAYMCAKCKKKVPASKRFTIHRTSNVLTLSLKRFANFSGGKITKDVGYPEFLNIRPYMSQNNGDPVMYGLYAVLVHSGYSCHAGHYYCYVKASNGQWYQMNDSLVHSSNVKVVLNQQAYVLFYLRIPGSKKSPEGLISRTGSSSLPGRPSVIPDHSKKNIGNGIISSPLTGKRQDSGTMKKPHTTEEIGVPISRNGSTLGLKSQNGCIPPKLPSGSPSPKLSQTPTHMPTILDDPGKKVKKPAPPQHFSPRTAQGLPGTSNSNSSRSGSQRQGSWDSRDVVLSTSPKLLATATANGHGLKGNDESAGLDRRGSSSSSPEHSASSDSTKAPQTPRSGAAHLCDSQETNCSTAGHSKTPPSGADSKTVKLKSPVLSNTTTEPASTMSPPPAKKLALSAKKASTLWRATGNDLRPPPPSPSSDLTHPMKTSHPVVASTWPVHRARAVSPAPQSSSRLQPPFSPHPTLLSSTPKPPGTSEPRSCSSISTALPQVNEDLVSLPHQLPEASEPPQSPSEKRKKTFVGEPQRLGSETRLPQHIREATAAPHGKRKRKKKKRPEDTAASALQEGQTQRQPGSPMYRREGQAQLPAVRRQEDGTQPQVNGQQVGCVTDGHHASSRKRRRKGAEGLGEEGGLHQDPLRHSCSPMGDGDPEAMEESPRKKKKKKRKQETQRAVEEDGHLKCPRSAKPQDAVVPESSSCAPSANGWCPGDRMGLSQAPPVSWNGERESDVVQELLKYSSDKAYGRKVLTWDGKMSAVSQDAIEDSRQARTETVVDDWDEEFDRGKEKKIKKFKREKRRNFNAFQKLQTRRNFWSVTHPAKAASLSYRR
In short: as §1

[3] = target: T2, USP38 (UniProt Q8NB14)
T2 sequence (whole entry): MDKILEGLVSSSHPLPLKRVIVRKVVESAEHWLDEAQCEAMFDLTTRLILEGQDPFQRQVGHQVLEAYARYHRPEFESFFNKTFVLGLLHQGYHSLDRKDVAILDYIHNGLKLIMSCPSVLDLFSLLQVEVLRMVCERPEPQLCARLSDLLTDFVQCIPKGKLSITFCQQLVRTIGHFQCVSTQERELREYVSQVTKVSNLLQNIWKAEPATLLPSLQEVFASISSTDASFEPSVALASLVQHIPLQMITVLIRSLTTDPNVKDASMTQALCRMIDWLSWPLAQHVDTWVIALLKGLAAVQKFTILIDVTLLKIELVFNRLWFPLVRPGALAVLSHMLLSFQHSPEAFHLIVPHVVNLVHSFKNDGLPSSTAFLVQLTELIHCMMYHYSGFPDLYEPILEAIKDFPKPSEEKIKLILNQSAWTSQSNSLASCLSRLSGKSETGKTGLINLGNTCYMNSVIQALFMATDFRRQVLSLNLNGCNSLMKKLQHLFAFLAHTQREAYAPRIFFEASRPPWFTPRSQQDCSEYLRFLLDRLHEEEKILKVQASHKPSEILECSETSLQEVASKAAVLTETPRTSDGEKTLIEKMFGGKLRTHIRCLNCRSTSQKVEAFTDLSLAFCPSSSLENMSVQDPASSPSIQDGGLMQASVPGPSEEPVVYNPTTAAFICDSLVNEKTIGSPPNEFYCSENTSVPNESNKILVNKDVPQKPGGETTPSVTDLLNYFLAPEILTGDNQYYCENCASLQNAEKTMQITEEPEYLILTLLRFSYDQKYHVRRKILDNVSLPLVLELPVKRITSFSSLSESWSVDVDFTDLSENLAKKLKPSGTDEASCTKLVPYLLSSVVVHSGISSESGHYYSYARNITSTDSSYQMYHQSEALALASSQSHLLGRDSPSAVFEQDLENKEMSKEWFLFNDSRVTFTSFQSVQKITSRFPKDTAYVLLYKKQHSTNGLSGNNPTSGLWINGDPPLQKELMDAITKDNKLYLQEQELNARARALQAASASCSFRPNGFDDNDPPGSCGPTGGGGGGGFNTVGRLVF
In short: as §1

[4] = target: T3, USP39 (UniProt Q53GS9)
T3 sequence (whole entry): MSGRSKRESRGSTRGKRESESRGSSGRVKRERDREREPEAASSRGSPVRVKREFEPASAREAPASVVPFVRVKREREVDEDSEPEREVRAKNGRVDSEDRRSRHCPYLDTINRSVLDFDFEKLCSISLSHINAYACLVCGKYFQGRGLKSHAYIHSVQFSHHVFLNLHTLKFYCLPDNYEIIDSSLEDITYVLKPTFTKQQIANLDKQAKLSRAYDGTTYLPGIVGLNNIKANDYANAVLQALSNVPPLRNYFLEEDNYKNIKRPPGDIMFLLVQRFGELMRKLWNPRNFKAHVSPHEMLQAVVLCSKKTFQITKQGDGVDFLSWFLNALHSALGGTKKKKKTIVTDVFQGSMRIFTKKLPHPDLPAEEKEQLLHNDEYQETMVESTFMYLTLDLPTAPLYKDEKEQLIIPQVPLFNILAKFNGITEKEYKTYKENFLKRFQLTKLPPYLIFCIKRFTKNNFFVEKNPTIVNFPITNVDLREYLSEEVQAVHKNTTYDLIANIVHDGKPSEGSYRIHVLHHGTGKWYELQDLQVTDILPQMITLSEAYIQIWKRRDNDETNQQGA
In short: as §1

[5] = target: T4, USP4 (UniProt Q13107)
T4 sequence (whole entry): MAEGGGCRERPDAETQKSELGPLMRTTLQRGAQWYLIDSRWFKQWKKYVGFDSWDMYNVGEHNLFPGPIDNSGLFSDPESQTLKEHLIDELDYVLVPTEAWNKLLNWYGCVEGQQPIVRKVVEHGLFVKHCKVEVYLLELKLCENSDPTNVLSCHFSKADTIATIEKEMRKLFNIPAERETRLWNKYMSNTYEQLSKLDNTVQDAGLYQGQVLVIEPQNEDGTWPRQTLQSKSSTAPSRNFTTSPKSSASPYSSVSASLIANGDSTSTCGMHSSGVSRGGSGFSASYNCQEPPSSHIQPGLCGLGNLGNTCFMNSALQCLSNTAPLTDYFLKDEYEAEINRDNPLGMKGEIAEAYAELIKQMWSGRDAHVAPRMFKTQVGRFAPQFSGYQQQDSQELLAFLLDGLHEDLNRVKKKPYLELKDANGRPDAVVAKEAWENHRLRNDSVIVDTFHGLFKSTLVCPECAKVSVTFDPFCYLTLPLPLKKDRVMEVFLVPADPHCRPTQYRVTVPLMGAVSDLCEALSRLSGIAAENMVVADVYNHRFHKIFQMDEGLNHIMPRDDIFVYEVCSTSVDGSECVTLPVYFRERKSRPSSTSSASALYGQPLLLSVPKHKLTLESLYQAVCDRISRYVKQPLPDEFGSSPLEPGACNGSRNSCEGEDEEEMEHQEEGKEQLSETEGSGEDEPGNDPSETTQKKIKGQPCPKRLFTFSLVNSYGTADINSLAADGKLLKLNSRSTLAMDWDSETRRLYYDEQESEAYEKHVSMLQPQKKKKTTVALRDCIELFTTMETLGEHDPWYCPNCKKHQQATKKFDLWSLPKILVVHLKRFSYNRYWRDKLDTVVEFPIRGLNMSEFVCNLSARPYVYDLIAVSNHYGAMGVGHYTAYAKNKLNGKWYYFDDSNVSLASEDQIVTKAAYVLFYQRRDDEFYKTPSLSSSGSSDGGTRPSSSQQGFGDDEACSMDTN
In short: as §1

Measured: log2 ratio of Biotin-Ahx-Ub-VS probe labelling

Chain of USP34 (Q70CQ2 whole entry, the tested form may be a part): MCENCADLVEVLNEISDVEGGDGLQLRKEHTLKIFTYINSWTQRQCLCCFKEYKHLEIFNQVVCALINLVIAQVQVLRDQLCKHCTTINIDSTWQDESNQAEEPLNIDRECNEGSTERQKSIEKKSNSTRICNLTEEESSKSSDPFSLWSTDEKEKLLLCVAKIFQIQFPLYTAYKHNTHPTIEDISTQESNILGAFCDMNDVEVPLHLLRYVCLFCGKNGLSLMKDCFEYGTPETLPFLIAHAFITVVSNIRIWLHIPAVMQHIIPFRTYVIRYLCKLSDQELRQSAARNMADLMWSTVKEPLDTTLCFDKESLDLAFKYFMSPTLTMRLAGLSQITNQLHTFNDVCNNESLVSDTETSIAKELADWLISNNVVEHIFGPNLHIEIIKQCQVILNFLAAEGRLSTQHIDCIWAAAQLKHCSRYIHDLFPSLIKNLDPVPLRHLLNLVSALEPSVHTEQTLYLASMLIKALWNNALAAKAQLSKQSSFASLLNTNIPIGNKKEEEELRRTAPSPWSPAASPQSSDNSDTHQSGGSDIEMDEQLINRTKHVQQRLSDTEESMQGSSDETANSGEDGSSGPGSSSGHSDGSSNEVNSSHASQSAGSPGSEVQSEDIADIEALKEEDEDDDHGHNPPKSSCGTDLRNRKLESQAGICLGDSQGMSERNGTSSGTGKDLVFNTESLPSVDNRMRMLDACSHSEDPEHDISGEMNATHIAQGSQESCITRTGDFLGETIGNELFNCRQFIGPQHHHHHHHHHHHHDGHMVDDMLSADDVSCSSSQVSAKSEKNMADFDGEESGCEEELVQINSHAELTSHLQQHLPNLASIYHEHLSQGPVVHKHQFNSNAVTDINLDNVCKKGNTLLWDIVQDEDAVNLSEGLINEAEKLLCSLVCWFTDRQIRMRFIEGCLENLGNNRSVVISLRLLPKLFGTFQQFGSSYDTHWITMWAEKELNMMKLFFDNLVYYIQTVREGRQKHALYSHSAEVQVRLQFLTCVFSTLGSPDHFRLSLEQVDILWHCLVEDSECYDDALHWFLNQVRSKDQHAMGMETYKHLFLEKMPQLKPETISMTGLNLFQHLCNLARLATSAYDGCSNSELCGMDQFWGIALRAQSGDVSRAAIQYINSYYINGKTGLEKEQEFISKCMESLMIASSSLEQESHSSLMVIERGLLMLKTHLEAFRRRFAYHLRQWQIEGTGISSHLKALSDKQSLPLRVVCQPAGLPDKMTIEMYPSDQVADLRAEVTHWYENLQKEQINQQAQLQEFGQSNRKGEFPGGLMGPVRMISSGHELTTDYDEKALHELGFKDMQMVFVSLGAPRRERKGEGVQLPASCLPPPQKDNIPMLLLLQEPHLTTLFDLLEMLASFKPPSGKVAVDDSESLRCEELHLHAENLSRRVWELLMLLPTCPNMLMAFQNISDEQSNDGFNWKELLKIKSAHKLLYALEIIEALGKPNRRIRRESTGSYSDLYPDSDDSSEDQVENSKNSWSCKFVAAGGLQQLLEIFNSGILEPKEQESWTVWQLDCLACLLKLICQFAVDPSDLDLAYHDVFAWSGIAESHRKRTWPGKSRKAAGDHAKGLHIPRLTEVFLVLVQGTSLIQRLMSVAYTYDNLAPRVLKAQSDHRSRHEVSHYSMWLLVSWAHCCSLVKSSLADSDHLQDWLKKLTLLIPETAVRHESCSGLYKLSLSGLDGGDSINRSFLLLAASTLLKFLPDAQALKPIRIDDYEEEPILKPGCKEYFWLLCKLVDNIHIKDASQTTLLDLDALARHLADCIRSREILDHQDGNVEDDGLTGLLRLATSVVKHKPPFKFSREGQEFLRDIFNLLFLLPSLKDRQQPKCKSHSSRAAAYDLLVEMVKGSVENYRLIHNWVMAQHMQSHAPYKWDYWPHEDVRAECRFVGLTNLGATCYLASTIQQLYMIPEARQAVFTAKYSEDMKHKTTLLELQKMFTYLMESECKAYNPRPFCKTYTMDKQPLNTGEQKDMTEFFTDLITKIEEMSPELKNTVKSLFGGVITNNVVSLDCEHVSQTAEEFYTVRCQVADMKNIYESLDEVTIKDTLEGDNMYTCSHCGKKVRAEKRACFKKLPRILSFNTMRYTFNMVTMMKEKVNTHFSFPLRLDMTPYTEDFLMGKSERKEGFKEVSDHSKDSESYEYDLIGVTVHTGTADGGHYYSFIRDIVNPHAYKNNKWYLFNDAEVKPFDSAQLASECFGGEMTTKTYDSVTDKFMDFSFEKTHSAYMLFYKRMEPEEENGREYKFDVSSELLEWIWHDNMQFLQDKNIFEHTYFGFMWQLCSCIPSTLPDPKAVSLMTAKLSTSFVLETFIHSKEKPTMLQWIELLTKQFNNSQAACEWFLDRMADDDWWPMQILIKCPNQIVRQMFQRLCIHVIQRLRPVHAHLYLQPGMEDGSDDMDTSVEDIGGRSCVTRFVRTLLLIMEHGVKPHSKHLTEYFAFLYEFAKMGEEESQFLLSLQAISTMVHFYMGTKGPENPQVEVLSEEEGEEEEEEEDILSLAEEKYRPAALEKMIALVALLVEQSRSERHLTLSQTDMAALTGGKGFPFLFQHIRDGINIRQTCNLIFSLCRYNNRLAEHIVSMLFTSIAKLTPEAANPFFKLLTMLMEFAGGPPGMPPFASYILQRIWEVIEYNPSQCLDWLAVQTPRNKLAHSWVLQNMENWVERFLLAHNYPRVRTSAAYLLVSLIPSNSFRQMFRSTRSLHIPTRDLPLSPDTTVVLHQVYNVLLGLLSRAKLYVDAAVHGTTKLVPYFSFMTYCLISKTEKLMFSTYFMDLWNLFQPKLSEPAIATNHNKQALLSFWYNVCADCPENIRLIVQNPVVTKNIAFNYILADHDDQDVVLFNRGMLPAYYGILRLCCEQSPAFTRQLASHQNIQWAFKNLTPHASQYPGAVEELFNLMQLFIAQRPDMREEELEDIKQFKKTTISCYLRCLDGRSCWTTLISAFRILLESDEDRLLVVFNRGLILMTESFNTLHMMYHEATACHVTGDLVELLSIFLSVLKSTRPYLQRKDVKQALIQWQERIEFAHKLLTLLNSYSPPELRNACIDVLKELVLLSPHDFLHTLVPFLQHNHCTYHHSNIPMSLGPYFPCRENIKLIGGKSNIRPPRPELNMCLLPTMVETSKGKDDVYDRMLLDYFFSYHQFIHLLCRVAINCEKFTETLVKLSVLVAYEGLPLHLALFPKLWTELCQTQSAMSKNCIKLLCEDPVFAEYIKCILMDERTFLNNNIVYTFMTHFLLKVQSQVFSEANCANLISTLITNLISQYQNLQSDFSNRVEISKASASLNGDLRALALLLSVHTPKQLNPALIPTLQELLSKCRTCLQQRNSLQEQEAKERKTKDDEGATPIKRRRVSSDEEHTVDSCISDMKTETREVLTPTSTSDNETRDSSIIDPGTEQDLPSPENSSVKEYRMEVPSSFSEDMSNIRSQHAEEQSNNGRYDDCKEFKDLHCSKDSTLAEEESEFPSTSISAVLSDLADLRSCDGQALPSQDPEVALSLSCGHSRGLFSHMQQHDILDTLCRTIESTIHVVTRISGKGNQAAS

CNC(=O)C1CCN(C(=O)CCl)CC1
inactive: [1] -0.0658 | [2] -0.083 | [3] 0.119 | [4] 0.229 | [5] -0.146

Reference: the supplement of paper PMC11732987, “Enantioselective OTUD7B fragment discovery through chemoproteomics screening and high-throughput optimisation” (Communications Chemistry, 2025)
